Screen size: about 1,000 compounds; about 250 (25%) were called active. Roughly 31% stayed inconclusive and do not appear here. The rule behind the calls is not given here. Not all results are given here. Entries with a potency or affinity are not part of this list. Numbered stars: 1 amine (or outer) side, 2 acyl side, 3 side chain; on linkers, the order of the positions; unused ones are H or OH. Square brackets hold non-standard residues; d marks the D form. Side chains are listed from the residue outwards. Peptide text beside a SMILES is read from it. * marks the point of attachment. Ethylenediamine = C(CN[*:2])N[*:1]; Hyp = O=C(O)[C@@H]1C[C@@H](O)CN1; Phg = N[C@H](C(=O)O)c1ccccc1; CO = O=C([*:1])[*:2]; Bn = c1ccc(C*)cc1
assay: compound activity on host-cell Toxoplasma growth – dose response (AID 1259420); details: Toxoplasma gondii growth in host cells, no IFN-gamma; at 19.5 µM unless noted;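 note: host cells were HeLa; final incubation lasted 72 hours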

Structure (SMILES)	max activity
CC(=O)O[C@H]1C[C@@H](OC(C)=O)C(C)(C)C2C[C@@H](OC(C)=O)[C@@]3(C)C4=CC(=O)O[C@@H](c5ccoc5)[C@]4(C)CCC3[C@]21C (stereo not given in full)	-6.69% [at 0.16 µM] (inactive)
O=C(C[C@@H]1CC[C@@H]2[C@H](COC[C@H](O)CN2C(=O)c2cc(Cl)cc(Cl)c2)O1)N1CCc2ccccc2C1	9.95% (inactive)
C/C=C/c1ccc(C2[C@@H]3CN(Cc4cccc(OC)c4)C[C@H]2N3)cc1 (stereo not given in full)	25.8% [at 1.2 µM] (inactive)
O=C(Nc1cccc(F)c1)N1CCCCN2[C@H](C1)[C@H](c1ccc(C#Cc3cccnc3)cc1)[C@@H]2CO	-11.5% [at 21 µM] (inactive)
O=C(Nc1cccc(F)c1)N1CCCCN2[C@@H](CO)[C@@H](c3ccc(C#Cc4cccnc4)cc3)[C@@H]2C1	16.4% [at 0.6 µM] (inactive)
CC(C)CCN1Cc2c(C(=O)Nc3cccc(F)c3)ncn2-c2ccccc2S1(=O)=O	27% [at 10 µM] (inactive)
COc1ccccc1NC(=O)N1CC(=O)N2[C@H](C1)[C@@H](c1ccc(C#CC(C)C)cc1)[C@@H]2CO	-5.1% [at 5 µM] (inactive)
O=C(c1ccc2c(c1)OCO2)N1CC[C@@H]2[C@H](CO)Nc3ccc(C#Cc4ccccc4)cc3[C@@H]21	15.9% (inactive)
N#Cc1ccc(-c2ccc([C@@H]3[C@H]4CNC[C@@H]3N4Cc3ccc4c(c3)OCO4)cc2)cc1	27.3% [at 10 µM] (inactive)
OC[C@@H]1Nc2ccc(C#Cc3ccc(F)cc3)cc2[C@@H]2[C@H]1CCN2Cc1ccc2c(c1)OCO2	6.67% [at 1.2 µM] (inactive)
COCCO[C@H]1CCN(Cc2c(C)noc2C)[C@H]1Cc1ccccc1	-15.1% [at 10 µM] (inactive)
NCCCC[C@@H]1NC(=O)[C@@H](Cc2c[nH]c3ccccc23)NC(=O)[C@H](c2ccccc2)NC(=O)[C@@H]2C[C@@H](OC(=O)NCCN)CN2C(=O)[C@H](Cc2ccccc2)NC(=O)[C@H](Cc2ccc(OCc3ccccc3)cc2)NC1=O (cyclo([Hyp]([CO-Ethylenediamine])[Phg][dW]KY(Bn)F))	-6.82% [at 1.2 µM] (inactive)
CCCCC[C@H](CC(=O)NO)C(=O)N[C@H](C(=O)N1CCC[C@H]1CO)C(C)C	-4.64% [at 1.2 µM] (inactive)
O=C(C[C@H]1CC[C@H]2[C@@H](COC[C@@H](O)CN2Cc2ccc(Oc3ccccc3)cc2)O1)N1CCN(c2ccccc2)CC1	-8.77% [at 10 µM] (inactive)
Nc1c(-c2nnc(-c3ccccc3)o2)sc2nc(-c3ccccc3)cc(-c3ccccc3)c12	-6.07% [at 0.6 µM] (inactive)
